Screening results as filed in PubChem BioAssay.
Most compounds without a hit are left out; they make up all but 4.1% or so of the library.
RecA splice inh – Mtb RecA intein splicing inhibition; 0.75% of 290,000 active; P9WHJ3; cell-free RecA intein splicing, fluorescence; AID 2221; inhibition, % (no concentration beside the values); in the data active = inhibition above about 30%
Rv3671c inh – inhibits the M. tuberculosis serine protease Rv3671c; P9WHR9; inhibition, % at 5.96 µM; 0.048% of 320,000 active; in the data active = inhibition above about 38%;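 note: extracellular domain of Rv3671c used as enzyme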
Vc quorum ag – induces V. cholerae light production without autoinducers. 0.16% of 350,000 active. activation, % at 18.7 µM. V. cholerae BH1578 lux reporter, luminescence, 6 h. AID 588436; in the data active = activation mostly above about 9.7%, no sharp cut-off
Mtb UGM inh – Mtb UDP-galactopyranose mutase inhibition | AID 504406 | 0.06% of 320,000 active | inhibition, % at 10 µM | P9WIQ1 | purified UGM, fluorescence polarization probe displacement; in the data active = inhibition above about 10%, passing the limit was not always enough
Target sequence (P9WIQ1 whole entry, looked up): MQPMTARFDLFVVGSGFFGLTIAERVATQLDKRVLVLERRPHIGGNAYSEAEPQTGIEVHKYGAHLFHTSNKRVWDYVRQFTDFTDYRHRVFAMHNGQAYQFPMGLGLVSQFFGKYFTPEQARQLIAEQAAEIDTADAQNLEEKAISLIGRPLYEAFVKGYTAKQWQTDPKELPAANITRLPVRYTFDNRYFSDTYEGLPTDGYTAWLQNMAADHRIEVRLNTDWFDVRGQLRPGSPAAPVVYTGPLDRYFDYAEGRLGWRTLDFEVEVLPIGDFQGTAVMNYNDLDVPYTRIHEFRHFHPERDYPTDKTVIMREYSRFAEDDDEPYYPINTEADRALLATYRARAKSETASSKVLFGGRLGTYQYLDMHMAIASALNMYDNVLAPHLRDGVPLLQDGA
GDH-TPI counter-1 – inhibits GDH-TPI coupling enzymes, artifact for Mtb FBA screen; 1.2% of 360,000 active; inhibition, % at 4.8 µM; GDH-TPI coupled enzyme counterscreen, NADH absorbance; in the data active = inhibition above about 30%
Mtb FBA inh – inhibits M. tuberculosis FBA enzyme; P9WQA3; purified M. tuberculosis FBA, fluorescence read-out; inhibition, % at 1 µM; 2.3% of 360,000 active
Mtb FBA confirm – Mtb FBA inhibition, confirmed. purified M. tuberculosis FBA, fluorescence read-out. shares compounds with Mtb FBA inh. 78% of 5,600 active. inhibition, % at 1 µM
GDH-TPI counter-2 – GDH-TPI inhibition counter-screen for FBA inhibitors. 81% of 5,600 active. shares compounds with Mtb FBA inh. GDH-TPI coupled enzyme counterscreen, fluorescence. inhibition, % at 1 µM; in the data active = inhibition above about 10%
Each line names hits and unclear results; the compound was inactive in the other large screens (follow-up assays come after a bar, where shown). Cut-off read from the data, not from the text of the source, unless noted: active = inhibition above about 27%; inactive = the rest.

CC(C)(C)NC(=O)Nc1ccc2nccnc2c1	Mtb FBA inh 60.7 | Mtb FBA confirm inactive | GDH-TPI counter-2 inactive
CC1CCN(c2nc3c(cc2C#N)COC(C)(C)C3)CC1	Mtb FBA inh 40 | Mtb FBA confirm 91 | GDH-TPI counter-2 63
Cn1c(=O)oc(=O)c2ccccc21	Mtb FBA inh 94 (no result: RecA splice inh, Rv3671c inh, Mtb UGM inh) | Mtb FBA confirm 135 | GDH-TPI counter-2 116
CCOc1cc(S(=O)(=O)NCc2ccco2)c(OCC)cc1-n1cnnn1	Mtb FBA inh 30.1 | Mtb FBA confirm 63.0 | GDH-TPI counter-2 45.3
N=c1c(C(=O)NC2CCCCC2)cc2c(=O)n3ccccc3nc2n1Cc1cccnc1	Mtb FBA inh 106.9 (no result: RecA splice inh) | Mtb FBA confirm active | GDH-TPI counter-2 active
CCCCn1c(N)c(N(CCOC)C(=O)CCC2CCCCC2)c(=O)[nH]c1=O	none (no result: RecA splice inh)
N#Cc1ccccc1NC(=O)C(=O)NCCCN1CCCC1=O	none
Cn1cc(/C=C(\NC(=O)c2ccccc2)C(=O)NCCN2CCOCC2)c2ccccc21	none
Cc1nc2nc(SCC(=O)NCCCN3CCCC3)nn2c(C)c1Cc1ccccc1Cl	none (no result: RecA splice inh)
Nc1ccccc1C(=O)OCC(=O)N1CCc2ccccc21	Mtb FBA inh 35 (no result: Rv3671c inh, Mtb UGM inh) | Mtb FBA confirm 59 | GDH-TPI counter-2 43
Cc1ccc(S(=O)(=O)/N=C2/NC(=O)/C(=C/c3ccncc3)S2)cc1	none (no result: Vc quorum ag, GDH-TPI counter-1, Mtb FBA inh)
O=C(COC(=O)C12CC3CC(CC(Br)(C3)C1)C2)Nc1cccnc1Cl	Mtb FBA inh 32 | Mtb FBA confirm 59 | GDH-TPI counter-2 49
COc1ccc(OC)c(/C=C/C(=O)Oc2ccc(C(C)=O)cc2)c1	Mtb FBA inh 33 | Mtb FBA confirm 132 | GDH-TPI counter-2 107
CCC1(OC(=O)CN(C)C)C(=O)OCc2c1cc1n(c2=O)Cc2cc3c(N)cccc3nc2-1 (stereo unspecified)	Mtb FBA inh 53 (no result: RecA splice inh, Rv3671c inh, Mtb UGM inh) | Mtb FBA confirm inactive | GDH-TPI counter-2 inactive
Cc1cc(-c2ccccc2)[nH]c(=O)c1C#N	Mtb FBA inh 68.9 | Mtb FBA confirm 66.9 | GDH-TPI counter-2 51.7
CCOc1cc(/C=N\n2nnnc2N)ccc1O	none
CCN(CC)S(=O)(=O)c1ccc(NC(=S)Nc2ccccc2)cc1	none
COc1ccc(/C(C)=N/NC(=O)C2CC2)cc1	none
Cc1ccc2[nH]c3c(c2c1)CCNC3=O	Mtb FBA inh 75.4 | Mtb FBA confirm 112.7 | GDH-TPI counter-2 93.3
CC1CC(C)(C)N2C(=O)C(=C(C#N)C#N)c3cccc1c32 (stereo unspecified)	none
CC1(C)C=C(c2ccc(C(=O)O)s2)CC(C)(C)N1	none
Nc1nc(N2CCN(C(=O)c3ccco3)CC2)nc2ccccc12	Mtb FBA inh 45.3 | Mtb FBA confirm inactive | GDH-TPI counter-2 inactive
O=C(CCS(=O)(=O)c1ccc(Br)cc1)N1CCN(c2ccccc2)CC1	Mtb FBA inh 73 (no result: RecA splice inh) | Mtb FBA confirm 69 | GDH-TPI counter-2 62
COc1ccccc1NC(=O)C(C)Sc1nc(-c2ccccc2)cn1N (stereo unspecified)	none (no result: RecA splice inh)
Cc1ccc(-c2ccc(C(=O)NCc3ccccc3)o2)c2ccccc12	Mtb FBA inh 61.0 | Mtb FBA confirm 119.8 | GDH-TPI counter-2 74.4
CCOc1ccc(C2C(C#N)=C(N)Oc3nc[nH]c(=O)c32)cc1OC (stereo unspecified)	none
CCc1cc(=O)oc2c(C)c(OCC(=O)NCCCN3CCCC3=O)ccc12	none
Cc1ccc(C(C[N+](=O)[O-])Sc2ccc(N)cc2)cc1 (stereo unspecified)	none
Cc1ccc(N2CC(C(=O)Nc3nc4ccc(S(C)(=O)=O)cc4s3)CC2=O)cc1C (stereo unspecified)	none
CCOC(=O)Cc1c(Cl)c2ccccc2[nH]c1=O	none
COc1ccc(Br)cc1CN(C)CC(=O)NCc1ccc(F)cc1	none
Cc1ccc(S(=O)(=O)N2CCC(C(=O)OCC(=O)N3C(C)CCCC3C)CC2)cc1C (stereo unspecified)	none (no result: RecA splice inh, Rv3671c inh, Mtb UGM inh)
Nc1c(Cl)cc(Cl)cc1C(=O)OCC(=O)N1CCOCC1	Mtb FBA inh 101 | Mtb FBA confirm active | GDH-TPI counter-2 active
COc1cc(NC(=O)CSc2nc3cc(C)ccc3cc2C)c(C(=O)O)cc1OC	Mtb FBA inh 27 | Mtb FBA confirm 45 | GDH-TPI counter-2 25
